HCMV antiviral: blocks human cytomegalovirus replication; HFF cells, HCMV-luciferase reporter, 72 h; hits give low values; activity change, negative = inhibition, % at 57.5 µM; 410,000 tested, 4.5% active; AID 1259415; in the data active = activity change below about -60%; inconclusive = no clear call, values can overlap the other calls; inactive = above about -39%
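Luciferase read-out from HCMV-luciferase-infected HFFs (MOI 1 PFU/cell) 72 h post infection at 37C; compounds added after 16 h cell attachment; activity normalized between buffer-only basal and Salinomycin (10uM) inhibitor controls.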
Lassa entry inh: inhibitors of Lassa virus binding or cell entry; Lassa virus pseudotype entry inhibition, cell reporter; 300,000 tested, 1.2% active; Potency, µM (doses to about 37.9 µM), for the others: at the top dose activity change, negative = inhibition, hits mostly inhibitors; calls by dose curve; tested in HEK293 cells; note: potency is the fitted concentration of half-maximal effect; nearly all actives have a fitted effect of over 50% in size
MARV entry inh: inhibitors of Marburg virus binding or cell entry | Marburg virus pseudotyped entry inhibition, cell reporter | Potency, µM (doses to about 37.8 µM), for the others: top-dose activity change, negative = inhibition, most hits filed as inhibitors | 300,000 tested, 1.8% active; calls by dose curve; tested in HEK293 cells; note: potency is the fitted concentration of half-maximal effect
HCV inhibitor: blocks hepatitis C virus | AID 651820 | Potency, µM (top dose mostly 41.8 µM), for inactives: at the top dose activity change, negative = inhibition, most hits filed as inhibitors | Huh7.5.1 HCVcc-Cre infection, luciferase reporter, 44 h | 340,000 tested, 3.4% active; active = well fitted inhibition curve with a large enough effect; inconclusive = small, poorly fitted or top-dose-only effect, or another doubt; inactive = no such curve, though single readings can be large or run the other way; note: potency is the fitted concentration of half-maximal effect
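Reporter virus HCVcc-Cre (~0.5 moi) infects cells exposed to compound; seeding density 1,000 cells/well with 4 h settling beforehand. Luminescence, 15 sec read, taken 44 h post-infection following a 15 min RT substrate incubation.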
FMDV antiviral: antivirals against foot and mouth disease virus | Potency, µM (top dose mostly 57.9 µM), for inactives: top-dose activity change, negative = inhibition, hits mostly inhibitors | FMDV antiviral cell-based qHTS | 410,000 tested, 1.2% active | AID 1159524; calls by dose curve; tested in HEK293T cells; note: read-out not given here; potency is the fitted concentration of half-maximal effect; nearly all actives have a fitted effect of over 45% in size
* = called active by the depositor; u = inconclusive; x = no result given; [ ] = another dose, or the depositor's remark. A selection: hits, their analogues and other compounds. The true share with any hit is near 7.9%. % is set by controls: 0 for no effect and ±100 for the full control effect.

SMILES | HCMV antiviral | Lassa entry inh | MARV entry inh | HCV inhibitor | FMDV antiviral
CC(C)C(C)NC(=O)CSc1nc2scc(-c3ccco3)c2c(=O)n1-c1ccccc1 (stereo unspecified) | -63* | -13% | -38% | 8% | 0%
COc1ccccc1-n1c(SCC(=O)NCc2ccc3c(c2)OCO3)nc2cc([N+](=O)[O-])ccc21 | -11 | u | 24% | 25µM* | 2%
Cc1ncc2c(c1CNC(=O)c1ccc3c(c1)OCO3)CCN(C(=O)C1Cc3ccccc3O1)C2 (stereo unspecified) | x | x | x | x | -7%
CCOc1ccc(NC(=O)CSc2nc3ccccc3c(=O)n2CCC(=O)NC2CCCCC2)cc1 | 0 | 7%[46.1 µM] | x | x | -2%
O=C(Nc1ccc(Cl)cc1)N1CCN(c2ccc3nnc(-c4ccccc4)n3n2)CC1 | -81* | x | -26%[46.1 µM] | x | -7%
CCC(C)NS(=O)(=O)c1ccc(N2CCCCS2(=O)=O)cc1 (stereo unspecified) | 0 | u | x | x | -11%
Cc1cc(C(=O)C(C)Sc2cccc[n+]2[O-])c(C)n1-c1ccc(Cl)cc1 (stereo unspecified) | -26 | u | u | 4.5µM* | -7%
Cn1c(-c2cc(Cl)ccc2O)nc2c1c(=O)[nH]c(=O)n2Cc1ccccc1 | -5 | u | 2µM* | u | u
O=C(c1[nH]ncc1-c1cccc(Br)c1)C1CO1 (stereo unspecified) | 15 | u | u | u | 35µM*
CC1CCc2nc(NC(=O)C3COc4ccccc4O3)sc2C1 (stereo unspecified) | -76* | x | x | u | 16µM*
O=C(NCCS(=O)(=O)N1CCN(C(=O)c2ccco2)CC1)c1ccccc1 | -79* | x | x | x | 0%
c1ccc(N2CCN(c3ncnc4c3nc3n4CCCCC3)CC2)cc1 | -76* | u | x | x | 10µM*
COc1cc(/C=C2\SC(=S)N(CCC(=O)NCCc3ccccc3)C2=O)cc(OC)c1OC | 7 | -9% | 6%[46.1 µM] | -6% | -2%
COc1cccc(Nc2cc3c(cn2)cc(-c2cccc(C(F)(F)F)c2)n3C)c1 | -80* | x | x | x | x
CCC1CN(CCNC(=O)c2ccc(C#CC(C)(C)O)cc2)Cc2cc(OC)ccc2O1 (stereo unspecified) | x | x | x | x | 12%
O=C1CC(=C(c2ccccc2)c2ccccc2)C(=O)N1CCCCN1CCN(c2cccc(Cl)c2)CC1 | 3 | u | u | 11µM* | u
Cc1ccccc1/C=C/c1nc2ccccc2c(=O)[nH]1 | 67 | u | u | -24% | 3%
COc1ccc(C2=NCCn3c2c2ccc(OC)cc2[n+]3[O-])cc1 | 32 | x | x | x | x
Cc1cc2ccccc2n1CCNC(=O)Cc1cccc2ccccc12 | 34 | x | x | 6.3µM* | -27%
O=C(c1ncn(Cc2ccccc2)c1C(=O)N1CCN(c2ccccc2)CC1)N1CCN(c2ccccc2)CC1 | 7 | x | x | -19% | -9%
O=C(NC1CCc2ccccc21)c1cc(COc2cncc(Cl)c2)on1 (stereo unspecified) | 61 | u | 24%[46.1 µM] | 13µM* | -25%
COc1ccccc1C(=O)c1cc2ccc(O)cc2oc1=O | -62* | x | x | 30% | 7%
Cc1cc(C)cc(-n2c(-c3ccccc3)c(C)n3c4c(=O)n(C)c(=O)n(C)c4nc23)c1 | 0 | -1%[46.1 µM] | -17%[46.1 µM] | x | -23%
COc1ccc(CNC(=O)CSc2ncc(S(=O)(=O)c3ccc(C)c(Cl)c3)c(=O)[nH]2)cc1 | 8 | 21%[46.1 µM] | x | x | -5%
CCN(CC)CCCNc1cc(C)nc2cc(-c3cccs3)nn12 | -22 | -18%[46.1 µM] | 18µM* | u | -7%
SMILES | HCMV antiviral | Lassa entry inh | MARV entry inh | HCV inhibitor | FMDV antiviral
C[C@@H](CN1CCN(C)CC1)OC(=O)c1ccc(Cl)cc1Cl | x | x | 12% | x | x
COc1ccc(-n2c(-c3ccc(C)cc3)cc3c2CC(C)(C)CC3=O)cc1Cl | -18 | -7%[46.1 µM] | -2%[46.1 µM] | x | u
Cc1nc2cccnc2n1-c1cccc(C(=O)NCCc2ccc(S(N)(=O)=O)cc2)c1 | 42 | -1%[46.1 µM] | x | x | -21%
O=C(Cc1ccc(-c2ccccc2)cc1)NCc1ccccc1 | -83* | u | -6% | -18% | -6%
CC(C)c1ccc2c(c1)CCC1C(C)(CN)CCCC21C (stereo unspecified) | -27 | u | 10µM* | u | u
COc1ccc(/C=N/c2nc3ccccc3n2CCN2CCCCC2)cc1OC | -64* | u | -20% | -3% | -16%
Cc1cnc(-n2ncc(C(=O)NCC3COCCO3)c2C2CC2)nc1-c1cccs1 (stereo unspecified) | x | x | x | x | 19%
c1ccc(CSc2ncnc3ccccc23)cc1 | -31 | -1% | u | u | 7%
O=C(NCc1ccccc1F)[C@H]1[C@H](CO)[C@H]2Cn3c(cccc3=O)[C@H]2N1CC1CC1 | 3 | x | x | x | x
COc1ccc(S(=O)(=O)N(C)c2ccc(C(=O)NCc3ccncc3)cc2)cc1 | 13 | 11% | -17% | 1% | -6%
Cc1ccc(NC(=O)c2cc([N+](=O)[O-])ccc2N2CCOCC2)cc1S(=O)(=O)N1CCOCC1 | 10 | -16% | u | x | -17%
COc1ccccc1CNS(=O)(=O)c1ccc2c(c1)CC(C)N2C(=O)C1CCC1 (stereo unspecified) | -61* | -24%[46.1 µM] | x | u | u
O=[N+]([O-])/C=C/c1cc2ccccc2[nH]1 | 3 | x | x | -7% | u
C=CCn1c(COc2cccc(C)c2C)nnc1SCC(=O)N1CCN(c2ccccc2)CC1 | u | 5.6µM* | u | u | 18µM*
COc1cccc(-c2nc3ccc([N+](=O)[O-])cc3o2)c1 | -79* | u | u | 27% | 82%
CC(=O)Nc1cccc(C(=O)NCc2ccc3c(c2)CCN3C(=O)c2ccc(F)cc2)c1 | 2 | 7%[46.1 µM] | x | x | -18%
COc1cccc([C@H]2Oc3ccc(OC)cc3/C(=N\OC[C@@H](O)COCc3ccco3)[C@@H]2O)c1 | x | x | 14%[14.2 µM] | x | x
Cc1ccc(S(=O)(=O)CCc2nc3ccccc3[nH]2)cc1 | -69* | u | 3%[46.1 µM] | -1% | 5%
CCc1ccc2nc(N3CCC(C(=O)N4CCC5(CC4)OCCO5)CC3)sc2c1 | u | -26%[46.1 µM] | -26%[46.1 µM] | 11µM* | -11%
CC(=O)N1CCc2c(sc3c2c(=O)n(Cc2ccccc2)c(=O)n3CC(=O)Nc2ccc(C)c(F)c2)C1 | u | x | u | x | -5%
OCCC1CN(Cc2cnc(-c3ccc(Cl)cc3)nc2)CCN1C1CCCC1 (stereo unspecified) | u | -5% | u | 7.1µM* | u
COc1ccc(CCNC(=O)c2cc(C(=O)c3cc(C)ccc3O)cn(CCc3ccc(OC)cc3)c2=O)cc1 | -5 | 2.8µM* | u | u | 8%
CC(=O)Nc1cccc(Oc2cc(C#N)c(C#N)cc2N2CCCCCC2)c1 | -87* | -21% | u | u | u
Cc1ccc(S(=O)(=O)CCc2nc3ccccc3[nH]2)cc1C | -27 | x | -21%[46.1 µM] | -6% | 12%
Cc1ccc(S(=O)(=O)N2CCN(C)CC2)cc1[N+](=O)[O-] | 76 | 24% | 1% | 10% | -3%
CCN(Cc1ccccc1)S(=O)(=O)c1ccc(C(=O)N(CCCN(C)C)c2nc3cc(C)cc(C)c3s2)cc1 | -37 | u | 10µM* | 10µM* | -22%
CCCc1cc(N2CCN(c3ccccc3F)CC2)n2cnnc2n1 | u | -1%[46.1 µM] | 0%[46.1 µM] | x | -23%
COc1ccc(-c2csc(C(C)(O)c3ccccc3)n2)cc1 (stereo unspecified) | 12 | x | x | x | -4%
